Measurements from PubChem BioAssay AID1671194 (National Center for Advancing Translational Sciences (NCATS), 2021).
About 240 (0.17%) of roughly 140,000 compounds were called active. About 9% were inconclusive and are not listed. Shown is part of a subset that was picked to be rich in actives. Unmarked numbers belong to inactive results. The call rests on the fitted dose curve; in most records, active means well fitted inhibition curve with a large enough effect; inconclusive means small, poorly fitted or top-dose-only effect; inactive means no such curve, though single readings can be large or run the other way.

Assay: Primary qHTS assay for inhibitors of alpha-synuclein gene (SNCA) expression; further: nearly all actives have a fitted effect of over 45% in size
Details: HEK-293 SNCA-luciferase knock-in, luminescence, 24 h; series mostly up to 57.2 µM; activity change, negative = inhibition: at the top concentration
Source text: Assay Submitter (PI): Daniel R. Scoles Ph.D.
Department of Neurology, University of Utah, Salt Lake City, Utah
Accumulation of alpha-synuclein is a main underlying pathological feature of Parkinson's disease (PD) and alpha-synucleinopathies, for which lowering expression of the alpha-synuclein gene (SNCA) is a potential therapeutic avenue. Using a cell-based luciferase reporter of SNCA expression we performed a quantitative high throughput screen (qHTS) of 155,885 compounds in dose response. The screening assay was generated using genome editing to insert the luciferase gene downstream and in frame of the SNCA gene in HEK-293 cells (1). A viability counterscreen using GF-AFC was used to eliminate cytotoxic and false positive compounds. After in silico analysis (clustering, removal of frequent hitter nuisance chemotypes), inhibitor compounds from the primary screen were selected for follow up and re-tested at 11-doses in the SNCA-luc cells (luciferase and GF-AFC confirmation), and in CMV-luc expressing cell line to flag general transcriptional repressors.
Described herein are the results of the primary screen for SNCA inhibitors; decrease in luciferase signal (inhibition of the SNCA gene expression) is the desired output for this assay.
1. Dansithong, W., Paul, S., Scoles, D. R., Pulst, S. M., and Huynh, D. P. (2015) Generation of SNCA Cell Models Using Zinc Finger Nuclease (ZFN) Technology for Efficient High-Throughput Drug Screening. PLoS ONE 10, e0136930.
SEQUENCE No. (e.g., 1, 2, 3, etc.); […] (e.g., Cells, Incubation, Reagent, etc.); VALUE; DESCRIPTION
1; Cells; 4 uL; Dispense 1500 HEK-293-SNCA-luc cells/well into Greiner 1536-well white / solid bottom tissue culture treated plate. The plate was covered with metal lids with gas-exchange holes.
2; Incubate; 24 hours; Incubate at 37C, 5% CO2, 95% RH.
3; Compounds; 23 nL; Compounds and controls were transferred via a Kalypsys Pin Tool (Wako USA) equipped with a 1536-slotted pin array. The plate was covered with metal lids with gas-exchange holes.
4; Incubate; 24 hours; Incubate at 37C, 5% CO2, 95% RH.
5; Dispense; 1 uL; Dispense Gly-Phe-7-amino-4-trifluoromethylcoumarin (GF-AFC, prepared at 125 uM in PBS) was added. The plate was covered with metal lids with gas-exchange holes.
6; Incubate; 30 min; Incubate at 37C, 5% CO2.
7; Detector; Fluorescence; Measure fluorescence with ViewLux microplate reader (PerkinElmer) equipped with 405/10 excitation and 540/25 emission filters.
8; Dispense; 3 uL; Dispense ONE-Glo ([…]) lucifase detection reagent was added to each well. Plates were covered with metal lids with gas-exchange holes.
9; Incubate; 15 min; Incubate at room temperature.
10; Detector; Luminescence; Measure luminescence with ViewLux microplate reader (PerkinElmer) equipped with clear filters.
NOTES (numbers refer to sequence above)
1; HEK-293-SNCA-luc were cultured and suspended in phenol-red free DMEM (4.5 g/L glucose, 25 mM HEPES, cat #21063 (Thermo)).
3; Compounds were added to the assay plate in an 11-point intra plate dose response, 1:3 titration in DMSO with a final concentration range of […]. Vehicle-only plates, with DMSO being pin-transferred to every well, were inserted at the beginning of screening runs to confirm expected assay performance. Activity was normalized to wells containing medium only (-100% activity, full inhibition) and SNCA-luc cells treated with DMSO vehicle control (0% activity), contained on the same plate as test samples.
10; Signals were analyzed, and dose-response curves were fit using the Hill equation. Compounds in curve classes -1.1, -1.2, -2.1, -2.2 in the SNCA-luc assay were considered active. Compounds were eliminated from further consideration if also active (curve class -1.1, -1.2, -1.3, -1.4, -2.1, -2.2, -2.3, -2.4) in the GF-AFC cytotoxicity assay.
Potency means the concentration at half of the fitted maximal effect.

In order of falling “activity change, negative = inhibition” value:
1. c1ccc(CNC[C@H]2Cn3cc(-c4ccccc4)nc3CO2)cc1  84.9% [at 87.6 µM]
2. Cc1ccc(-c2noc([C@@H]3C[C@@H](O)CN3Cc3cccc(C#N)c3)n2)cc1F  50% [at 87.6 µM]
3. COc1ccccc1-c1[nH]nc2ncc(-c3cccc(CO)c3)nc12  40% [at 87.6 µM]
4. O=C(NCc1cccc(F)c1)c1c[nH]c2ncccc12  38.6% [at 87.6 µM]
5. Cc1nnc(-c2cc(-c3ccccc3)ccn2)n1CCc1ccccc1  32.3% [at 87.6 µM]
6. COc1ccc(Nc2cnc3ccc(-c4ccc(OC)nc4)nn23)cc1  16% [at 87.6 µM]
7. CC(=O)N1CCC(N[C@H]2C[C@@H](Cc3cc(CN(C)c4ccccc4)on3)C2(C)C)CC1  4.87% [at 87.6 µM]
8. COCCOCC1(CNS(=O)(=O)c2c(C)noc2C)C[C@@H](O)[C@@H](O)C1 (some centres undefined)  4.32% [at 87.6 µM]
9. COc1ccc(CN2CC(Oc3ccc(OC)cc3)C2)cc1  -5.4% [at 87.6 µM]
10. Cc1ccccc1-c1ccnc(-c2nnc(C)n2C(C)C)c1  -7.25% [at 87.6 µM]
11. CC1(C)[C@H](Cc2cc(CC3CCCCC3)on2)C[C@@H]1NC1CCOCC1  -20.1% [at 87.6 µM]
12. O=C(NCCc1ccccc1)C1=NO[C@@H]2CN(Cc3ccc(F)cc3)C[C@H]12  -24% [at 87.6 µM]
13. O=C1CO[C@H]2CN(C3CCC3)C[C@H]2N1Cc1ccc(OC(F)(F)F)cc1  -24.4% [at 87.6 µM]
14. CC1=C[C@@H](CN2CCCC2)[C@H](C(C)C)C[C@H]1Cc1nnc(-c2ccc([N+](=O)[O-])cc2)o1  -27.7% [at 87.6 µM]

In order of rising “activity change, negative = inhibition” value:
1. O=C(NCc1ccc(F)cc1)c1nc(-c2ccccc2)c2ccccn12  -74.1%
2. O=C(Cc1ccccn1)N1CCCC(C(=O)N2CCC(c3nc4ncccc4[nH]3)CC2)C1 (centres undefined)  -25.7%
3. COc1ccccc1CCC(=O)N1C[C@H](N)C[C@H]1C(=O)NC(C)C  -20.2%
4. CCOc1cccc(CNC(=O)CC2CCCCN(Cc3ccccc3)C2=O)c1 (centres undefined)  -19.5%
5. COc1ccc2[nH]cc(CCNc3cc(-c4ccccc4CN(C)C)ncn3)c2c1  -19.4%
6. COc1cccc(CNC(=O)c2cc(-c3cccnc3)nc3c2cnn3C)c1  -17.4%
7. O=C1NCCCCCN(C(=O)Cc2ccccc2)[C@@H]2C[C@@H](C(=O)N3CCc4ccccc4C3)C[C@H]12  -16.4%
8. CS(=O)(=O)N(Cc1ccccn1)C1CN(C(=O)NCCc2ccccc2)C1  -15.2%
9. COc1cc(OC)c(CNC(=O)c2c(C)noc2-c2cc(OC)c(OC)c(OC)c2)c(OC)c1  -14%
10. Cn1ncc2c(C(=O)NCc3cccnc3)cc(C(C)(C)C)nc21  -10.6%
11. Cc1ccc(C(=O)N2CCC(N3CC4CC(C3)[C@H]3CCCC(=O)N3C4)CC2)s1 (some centres undefined)  -10.4%
12. CN(C)c1ccc(CN[C@H]2[C@H](O)[C@@H](N3CCC(Cc4ccccc4)CC3)[C@@H]3OC[C@H]2O3)cc1  -9.07%
13. CC(C)CNC(=O)C1CCCN(c2nccc(Nc3ccccc3F)n2)C1 (centres undefined)  -8.89%
14. COc1ccc(-c2cn3cc(C(=O)NCc4ccc(F)cc4)nc3s2)cc1  -7.67%
15. COCCN1C(=O)N(C)C(=O)C12CCN(Cc1cc(F)ccc1F)C2 (centres undefined)  -6.12%
16. COCC(=O)N1CC(C(=O)NCCc2ccccn2)C2(CCOCC2)C1 (centres undefined)  -5.39%
17. Cc1nc(N2CCC(NCCNc3ccncc3C)CC2)c2ccsc2n1  -2.65%
18. CCCCn1c(=O)c(C(=O)N2CCN(C(=O)c3ccccc3)CC2)nc2cccnc21  -2.39%
19. O=C1NC2(Cc3ccccc31)CN([S+](=O)([O-])c1ccccc1)C2  -1.01%
20. COc1ccc(CC(=O)NC2CCN(c3cc(-c4ccccc4)[nH]n3)CC2)cc1  0.566%
21. CCN(CC)Cc1ccc2c(c1)CN(C(=O)Cc1c[nH]c3ccccc13)CCO2  1.62%
22. Cc1ccc(OCC(=O)N2CCC(c3nn(C)c4c3COCC4)CC2)cc1  1.65%
23. CN(Cc1ccccc1)C(=O)CC1CCN(C(=O)CCC2CCCC2)C1 (centres undefined)  5.5%
24. Cc1ccccc1C(=O)N1CCC(C(=O)N2CCC(c3nc4ccncc4[nH]3)C2)CC1 (centres undefined)  6.85%
25. Cc1ccc(C(=O)N2CCC3(CC2)NC(=O)N(Cc2ccc(F)cc2)C3=O)cc1  7.66%
26. Cc1ccc(CNC(=O)c2ccc3c(c2)CN(Cc2cccnc2Cl)CCO3)cc1  9.94%
27. O=C(NCc1ccccc1)C1CCN(c2nccc(Nc3ccccc3Cl)n2)CC1  15.5%
28. O=S(=O)(c1cccc(F)c1)N1CC[C@@H]2COCCN(Cc3cccnc3)[C@@H]2C1  16.8%
29. CCCNC(=O)C(NC(=O)c1ccccc1C)C1CCN(C(=O)c2ccc(OC)cc2)CC1 (centres undefined)  17.1%
30. N#Cc1cccc(-c2c(C(=O)NCCc3ccccc3)nc3sccn23)c1  21.4%
31. CC(=O)N1CCN(C(=O)C2CCCN2Cc2ccc(-c3cc(C)cc(C)c3)cc2)CC1 (centres undefined)  22.3%
32. O=C(Cc1ccccn1)N1CCC(C(=O)N2CCC(N3CCCC3=O)CC2)CC1  23%

For `O=C1NCCc2[nH]c(-c3ccncc3)cc21`, the Potency was 3.41 µM (active).
With `CC(=O)c1cnc2ccc(-c3cc(Cl)c(O)c(Cl)c3)nc2c1NC1CCC(CN(C)C)CC1` (centres undefined) the Potency was 0.027 µM (active).
In the case of `CN(C)CCc1c[nH]c2ccc(Cn3cncn3)cc12`, the Potency is reported as 2.71 µM (active).
